From PubChem BioAssay AID1159580 (chemical genetic matrix, 2015)
About 2,000 (36%) of roughly 5,500 compounds were called active. About 18% were inconclusive and are not listed. This is one part of the list. Values without a mark were called inactive. Rule as the data show it: active = normalized growth mostly below about 0.91 (no sharp cut-off); inconclusive = no clear call, values can overlap the other calls; inactive = mostly above about 0.92.

Assay: chemical genetic growth profiling, strain panel (AID 1159580);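 also: tested at 20 µM; growth read once vehicle control cultures reached saturation at 30 °C; 1 = growth at the plate median or of vehicle wells; lower values mean less growth of the strain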
Conditions: S. cerevisiae deletion strains, growth OD
[1] = locus YAR019C, strain CDC15, hits give low values
[2] = locus YBL105C, strain PKC1, hits give low values
[3] = locus YBR136W, strain MEC1, hits give low values
[4] = locus YBR160W, strain CDC28, hits give low values
[5] = locus YDL017W, strain CDC7, hits give low values
[6] = locus YDL028C, strain MPS1, hits give low values
[7] = locus YDL101C, strain DUN1, hits give low values
[8] = locus YDL108W, strain KIN28, hits give low values
[9] = locus YDL214C, strain PRR2, hits give low values
[10] = locus YDR052C, strain DBF4, hits give low values
[11] = locus YDR054C, strain cdc34, hits give low values
[12] = locus YDR226W, strain ADK1, hits give low values
[13] = locus YER123W, strain YCK3, hits give low values
[14] = locus YFR003C, strain YPI1, hits give low values
[15] = locus YGR040W, strain KSS1, hits give low values
[16] = locus YGR052W, strain FMP48, hits give low values
[17] = locus YGR092W, strain DBF2, hits give low values
[18] = locus YHR030C, strain SLT2, hits give low values
[19] = locus YIL147C, strain SLN1, hits give low values
[20] = locus YJL095W, strain BCK1, hits give low values
[21] = locus YJL128C, strain PBS2, hits give low values
[22] = locus YJR016C, strain ILV3, hits give low values
[23] = locus YJR066W, strain TOR1 (second series), hits give low values
[24] = locus YJR066W, strain TOR1, hits give low values
[25] = locus YKL048C, strain ELM1, hits give low values
[26] = locus YKL067W, strain YNK1, hits give low values
[27] = locus YKL101W, strain HSL1, hits give low values
[28] = locus YKL203C, strain TOR2, hits give low values
[29] = locus YLR113W, strain HOG1, hits give low values
[30] = locus YLR133W, strain CKI1, hits give low values
[31] = locus YLR403W, strain SFP1, hits give low values
[32] = locus YML070W, strain DAK1, hits give low values
[33] = locus YMR001C, strain CDC5, hits give low values
[34] = locus YMR205C, strain PFK2 (second series), hits give low values
[35] = locus YNL006W, strain LST8, hits give low values
[36] = locus YNL020C, strain ARK1, hits give low values
[37] = locus YNL161W, strain CBK1, hits give low values
[38] = locus YNL183C, strain NPR1, hits give low values
[39] = locus YNL207W, strain RIO2, hits give low values
[40] = locus YOR119C, strain RIO1, hits give low values
[41] = locus YOR329C, strain SCD5, hits give low values
[42] = locus YPL153C, strain RAD53, hits give low values
[43] = locus YPL209C, strain IPL1, hits give low values
[44] = locus YPL256C, strain CLN2, hits give low values
[45] = locus YPR106W, strain ISR1, hits give low values
[46] = locus YPR111W, strain DBF20, hits give low values
[47] = strain NNK1, hits give low values

CC(C)/C(=N/OC(=O)c1ccc([N+](=O)[O-])cc1)c1ccccc1
normalized growth [1]: 0.974
normalized growth [2]: 0.965
normalized growth [3]: 0.967
normalized growth [4]: 0.957
normalized growth [5]: 0.963
normalized growth [6]: 0.955
normalized growth [7]: 0.952
normalized growth [8]: 0.962
normalized growth [9]: 0.148 (active)
normalized growth [10]: 0.979
normalized growth [11]: 0.955
normalized growth [12]: 0.949
normalized growth [13]: 0.909
normalized growth [14]: 0.96
normalized growth [15]: 0.231 (active)
normalized growth [16]: 0.814
normalized growth [17]: 0.843
normalized growth [18]: 0.337 (active)
normalized growth [19]: 0.96
normalized growth [20]: 0.745
normalized growth [21]: 0.943
normalized growth [22]: 0.957
normalized growth [23]: 0.137 (active)
normalized growth [24]: 0.769
normalized growth [25]: 0.991
normalized growth [26]: 0.911
normalized growth [27]: 0.242 (active)
normalized growth [28]: 0.802
normalized growth [29]: 0.604 (active)
normalized growth [30]: 0.175 (active)
normalized growth [31]: 0.0636 (active)
normalized growth [32]: 0.909
normalized growth [33]: 0.384 (active)
normalized growth [34]: 0.126 (active)
normalized growth [35]: 0.507 (active)
normalized growth [36]: 0.174 (active)
normalized growth [37]: 0.378 (active)
normalized growth [38]: 0.595
normalized growth [39]: 0.955
normalized growth [40]: 0.814
normalized growth [41]: 0.637 (active)
normalized growth [42]: 0.671
normalized growth [43]: 0.966
normalized growth [44]: 0.582 (active)
normalized growth [45]: 0.978
normalized growth [46]: 0.972
normalized growth [47]: 0.97

N/C(=N/OC(=O)c1cnn(-c2ccc([N+](=O)[O-])cc2)c1C(F)(F)F)c1ccc(Cl)cc1
normalized growth [1]: 0.985
normalized growth [2]: 0.972
normalized growth (locus YBR135W, strain CKS1, hits give low values): 0.964
normalized growth [3]: 0.971
normalized growth [4]: 0.974
normalized growth [5]: 0.984
normalized growth [6]: 0.985
normalized growth [7]: 0.992
normalized growth [8]: 0.975
normalized growth (locus YDL132W, strain cdc53, hits give low values): 0.974
normalized growth [9]: 0.937
normalized growth [10]: 0.983
normalized growth [11]: 0.97
normalized growth [12]: 0.982
normalized growth (locus YDR477W, strain SNF1, hits give low values): 0.944
normalized growth [13]: 0.96
normalized growth (locus YER133W, strain GLC7, hits give low values): 0.82
normalized growth (locus YFL009W, strain cdc4, hits give low values): 0.982
normalized growth (locus YFL029C, strain CAK1, hits give low values): 0.973
normalized growth [14]: 0.98
normalized growth (locus YFR019W, strain FAB1, hits give low values): 0.974
normalized growth (locus YFR028C, strain CDC14, hits give low values): 0.979
normalized growth [15]: 0.916
normalized growth [16]: 1.06
normalized growth [17]: 0.964
normalized growth [18]: 1.01
normalized growth (locus YHR079C, strain IRE1, hits give low values): 1.04
normalized growth (locus YHR082C, strain KSP1, hits give low values): 1.07
normalized growth (locus YHR205W, strain SCH9, hits give low values): 0.699
normalized growth [19]: 0.979
normalized growth [20]: 1.04
normalized growth [21]: 0.98
normalized growth (locus YJL157C, strain FAR1, hits give low values): 0.973
normalized growth [22]: 0.976
normalized growth [23]: 0.955
normalized growth [24]: 1.01
normalized growth [25]: 0.993
normalized growth [26]: 0.972
normalized growth [27]: 0.983
normalized growth (locus YKL193C, strain SDS22, hits give low values): 0.982
normalized growth [28]: 1.04
normalized growth [29]: 0.98
normalized growth [30]: 0.881
normalized growth [31]: 0.74
normalized growth [32]: 0.92
normalized growth [33]: 0.981
normalized growth [34]: 0.886
normalized growth (locus YMR277W, strain FCP1, hits give low values): 0.981
normalized growth [35]: 0.99
normalized growth [36]: 0.989
normalized growth [37]: 0.979
normalized growth [38]: 1.01
normalized growth [39]: 0.98
normalized growth (locus YNL222W, strain SSU72, hits give low values): 0.969
normalized growth (locus YNL307C, strain MCK1 (second series), hits give low values): 0.987
normalized growth (locus YOL078W, strain AVO1, hits give low values): 0.969
normalized growth (locus YOL136C, strain PFK27, hits give low values): 0.979
normalized growth (locus YOR061W, strain CKA2, hits give low values): 0.912
normalized growth [40]: 1.06
normalized growth (locus YOR231W, strain MKK1, hits give low values): 0.961
normalized growth [41]: 0.985
normalized growth (locus YPL031C, strain PHO85, hits give low values): 0.974
normalized growth [42]: 0.976
normalized growth (locus YPL204W, strain HRR25, hits give low values): 1.01
normalized growth [43]: 0.978
normalized growth [44]: 0.961
normalized growth (locus YPR025C, strain CCL1, hits give low values): 0.973
normalized growth [45]: 0.993
normalized growth [46]: 0.976
normalized growth [47]: 0.995
normalized growth (strain TSCII, hits give low values): 0.989
